Compound activity from PubChem.
TR-FRET SRC-2 ct: TR-FRET signal artefacts, primary screen, artefact control for PPARgamma SRC-2 agonist project, biochemical; TR-FRET artefact counter-screen; hits give high values; TR-FRET ratio at 8 µM; actives 0.4% (n = 200,000); AID 1049, 2008
SRC3 TRFRET art: TR-FRET detection interference compounds, artefact control for PPARgamma SRC-3 recruitment agonists, biochemical, TR-FRET ratio; TR-FRET artefact counter-screen, PPARgamma/SRC-3 format; hits give high values; TR-FRET ratio at 8 µM; AID 1048, 2008; actives 0.39% (n = 99,000)
SRC1 TRFRET art: TR-FRET detection interference compounds, primary screen, artefact control for PPARgamma SRC-1 recruitment agonists, biochemical, TR-FRET emission ratio. actives 0.34% (n = 99,000). TR-FRET detection artefact counter-screen; hits give high values. TR-FRET ratio at 8 µM; in the data active = TR-FRET ratio above about 2300
PPARg SRC-1 ag: PPARgamma agonists recruiting SRC-1 coactivator, primary screen, biochemical. Peroxisome proliferator-activated receptor gamma (Homo sapiens), P37231. PPARgamma-SRC-1 coactivator recruitment biochemical assay. activation, % at 8 µM. actives 0.41% (n = 200,000); in the data active = activation above about 19%;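 also: 0% = DMSO and 100% = reference agonist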
Target sequence (P37231 whole entry, looked up): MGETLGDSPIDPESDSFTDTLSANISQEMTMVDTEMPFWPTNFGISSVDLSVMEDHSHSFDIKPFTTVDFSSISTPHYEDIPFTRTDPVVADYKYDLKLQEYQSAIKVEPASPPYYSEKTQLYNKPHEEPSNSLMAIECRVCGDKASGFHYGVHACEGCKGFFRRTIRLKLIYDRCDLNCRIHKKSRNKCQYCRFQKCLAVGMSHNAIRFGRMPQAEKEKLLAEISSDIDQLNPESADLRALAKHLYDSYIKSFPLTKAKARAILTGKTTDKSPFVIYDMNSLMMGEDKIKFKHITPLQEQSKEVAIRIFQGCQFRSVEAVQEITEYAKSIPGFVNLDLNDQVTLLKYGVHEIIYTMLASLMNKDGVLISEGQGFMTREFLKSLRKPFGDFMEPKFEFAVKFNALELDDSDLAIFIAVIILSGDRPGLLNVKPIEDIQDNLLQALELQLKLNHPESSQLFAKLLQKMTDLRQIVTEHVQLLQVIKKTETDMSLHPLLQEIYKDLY
PPARg SRC-3 ag: PPARgamma agonists recruiting SRC-3 coactivator, primary screen, biochemical | actives 0.26% (n = 200,000) | AID 731, 2007 | activation, % at 8 µM | biochemical PPARgamma/SRC-3 coactivator recruitment assay; in the data active = activation above about 23%;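 also: 0% = DMSO and 100% = reference agonist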
PPARg SRC2 recr: agonists of PPARg-SRC-2 recruitment, primary screen, biochemical, HTS; PPARgamma LBD-SRC-2 recruitment; AID 1032, 2008; actives 0.34% (n = 200,000); activation, % at 8 µM; Peroxisome proliferator-activated receptor gamma (Homo sapiens), P37231; in the data active = activation above about 22%;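 also: 0% = vehicle and 100% = reference agonist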
Active calls of the source: *; . = not tested or not shown. Compounds with a hit are over-represented: about 0.84% of the library has one in this group of screens. Rule as the data show it, unless noted: active = TR-FRET ratio above about 2000; inactive = the rest.

SMILES	TR-FRET SRC-2 ct	SRC3 TRFRET art	SRC1 TRFRET art	PPARg SRC-1 ag	PPARg SRC-3 ag	PPARg SRC2 recr
Cc1nc(SCC(=O)c2ccc(Cl)s2)c2oc3ccccc3c2n1	1533	.	.	18.7*	-8.6	-0.3
Cc1ccc(NCC(=O)N/N=C/c2cccc(Oc3ccccc3)c2)cc1	1525	1587	1776	-0.1	-0.7	6.2
Cc1cc(C)c(S(=O)(=O)Nc2ccc3[nH]c(=O)[nH]c3c2)c(C)c1	1779	1529	1785	22.3*	6.9	4.5
COc1ccc(C2Cc3ccccc3C(=O)O2)cc1 (stereo not given)	1522	1778	1895	5.2	4.8	9.0
COc1ccc(/C(N)=N/OC(=O)CN(C)S(=O)(=O)c2ccc(C)cc2)cc1	1857	1722	1999	22.1*	4.8	3.9
CC(C)Oc1ccc(C(CC(=O)O)NC(=O)C(Sc2ccccc2)c2ccccc2)cc1 (stereo not given)	1593	1474	1724	3.4	3.5	10.1
CC(NC(=O)COC(=O)/C=C/c1ccco1)c1ccccc1 (stereo not given)	1627	1586	2078	3.6	6.5	5.8
COc1ccc(-c2cc(C(F)F)n3ncc(C(=O)N4CCCc5ccccc54)c3n2)cc1	1419	1947	1529	-3.7	25.5*	-3.4
Cc1ccccc1Nc1scc(-c2ccc(Cl)cc2)[n+]1-c1ccccc1C	2007*	1661	2015	5.1	8.6	9.1
COc1ccc(S(=O)(=O)Nc2nccs2)cc1OC	1549	1568	1720	1.3	1.0	6.7
O=C(c1cc2sccc2n1Cc1ccccc1)N1CCN(c2nc3ccccc3s2)CC1	2570*	.	.	6.8	11.3	7.8
CCOC(=O)c1c(NC(=O)CSc2nc3ccccc3s2)sc(C(C)=O)c1C	2122*	.	.	-1.6	0.2	3.1
Cc1cc(C)n2nc(CC(=O)NCc3ccc(F)cc3)nc2n1	1471	1714	1967	4.1	-3.9	5.2
O=C(Nc1ccc2c(c1)OCCO2)c1cc2sccc2n1Cc1ccccc1	1989*	.	.	3.7	1.5	7.4
C=CCOc1cccc(C2C(C(=O)c3ccc(C)o3)=C(O)C(=O)N2Cc2ccncc2)c1 (stereo not given)	2037*	.	.	13.1	22.9	15.8
CCOc1nc(-c2ccccc2)ccc1-c1noc(-c2cccs2)n1	1549	.	.	33.7*	-5.5	2.9
O=c1[nH]c(SCc2ccc(Cl)cc2)nc2ccsc12	1567	1716	2154	6.0	-0.2	9.5
COCCOC(=O)c1c(C)oc2ccc(OC(=O)COc3c(F)c(F)c(F)c(F)c3F)cc12	1535	.	.	-5.2	-2.6	-8.1
Cc1c(-c2ccccc2)nc2ccccc2c1C(=O)NCc1cccs1	1535	1607	1596	-4.8	1.8	-4.2
c1cncc(-c2nc(N3CCOCC3)c3ccccc3n2)c1	1467	.	.	-12.4	2.8	-2.4
N#Cc1c(NC(=O)c2ccccc2Cl)n(Cc2ccccc2)c2nc3ccccc3nc12	1663	1498	1811	20.6*	62.1*	13.2
COc1cc(OC)c(NC(C)C(=O)N2CCCC2)cc1Cl (stereo not given)	1484	1694	1645	-3.5	-0.2	9.3
Cc1ccccc1NC(=O)Cn1nnc(S(=O)(=O)c2ccc(C(C)(C)C)cc2)c1N	1764	1656	1854	-3.6	-3.1	0.1
Cc1nc2ccccc2c(=O)n1NC(=O)c1ccco1	2082*	.	.	-1.5	7.2	12.0
O=C(CSc1cn(Cc2ccccc2)c2ccccc12)Nc1nccs1	3013*	.	.	-1.8	-10.5	0.5
SMILES	TR-FRET SRC-2 ct	SRC3 TRFRET art	SRC1 TRFRET art	PPARg SRC-1 ag	PPARg SRC-3 ag	PPARg SRC2 recr
CCOC(=O)c1[nH]ncc1CN1CCCC(C(=O)c2ccc(C(C)(C)C)cc2)C1 (stereo not given)	1576	1668	1934	13.5	6.8	3.4
COc1ccc(-c2ccc(C#N)c(SCC(=O)Nc3sc4c(c3C#N)CCC4)n2)cc1OC	1523	.	.	11.1	2.1	6.5
Fc1ccc(C2CC(c3cccs3)=NN2C(=S)Nc2ccccc2)cc1 (stereo not given)	1687	1821	2336*	10.1	4.0	13.7
C=CCNC(=O)c1c(Br)cnn1-c1ccc(C)cc1	1488	1483	1534	3.5	-2.6	-4.6
COC(=O)CCC(=O)c1oc2ccc(Br)cc2c1N	1390	.	.	-0.8	4.6	23.9*
CCOC(=O)c1c(NC(=O)CSc2c[nH]c3ccccc23)sc2c1CCCC2	1640	4458*	1766	-4.8	1.4	-13.8
Cc1c(C(=O)Nc2cccc(N(C)S(C)(=O)=O)c2)cccc1[N+](=O)[O-]	1874	1511	1718	12.8	3.3	8.7
COc1ccc([N+](=O)[O-])cc1NC(=S)NC(NC(=O)C(c1ccccc1)c1ccccc1)C(Cl)(Cl)Cl (stereo not given)	2107*	.	.	3.3	4.4	7.5
CCOC(=O)c1c(NC(=O)C(C)Sc2cn(C)c3ccccc23)sc2c1CCC2 (stereo not given)	1483	1894	1794	9.6	5.3	24.3*
Cc1cc(C(=O)N/N=C/c2cccc([N+](=O)[O-])c2O)n[nH]1	1799	2114*	2259	8.1	4.4	18.2
COc1ccc(NC(=O)COC(=O)c2ccc(F)cc2F)cc1	1971*	1571	1852	11.4	12.2	5.8
CC1CC(C)(C)NC(=S)N1CCCC(=O)Nc1ccccc1F (stereo not given)	1448	1389	1735	2.6	-3.2	-0.3
COC(=O)c1c(NC(NC(=O)c2ccccc2)(C(F)(F)F)C(F)(F)F)sc2c1CCN(C)C2	1983*	1622	2058	10.0	-0.1	7.6
O=C(CSc1nc2cc(Cl)ccc2c(=O)n1Cc1ccco1)Nc1ccc(S(=O)(=O)N2CCOCC2)cc1	2029*	2505*	2098	5.8	5.5	-2.9
O=C(CSc1ncnc2c1oc1ccccc12)Nc1nccs1	1614	1569	1953	0.3	3.0	14.3
CNC(=S)N1N=C(c2ccc(C)cc2)CC1c1ccc(OC)c(OC)c1 (stereo not given)	1450	1440	1680	-0.4	0.7	-1.1
Cn1c(=O)n(C)c2cc(NC(=O)c3ccccc3[N+](=O)[O-])c(Br)cc21	1997*	1726	1816	1.3	3.6	11.8
CS(=O)(=O)N1CCc2cc(C(=O)N3CCCC3)ccc21	1652	1471	1649	5.3	2.0	4.5
CCCCn1c(SCc2nc(N)nc(Nc3ccccc3C)n2)nc2ccccc2c1=O	1460	.	.	-1.8	-10.2	-5.2
Cc1nc([N+](=O)[O-])c(C(=O)OCc2ccc(C#N)cc2)n1C	1764	1551	1876	6.6	-2.4	0.2
CC(=O)CSc1nc(N)c(C#N)c(-c2cccs2)c1C#N	1500	.	.	1.0	-3.6	-1.9
